Screen size: about 360,000 compounds; about 7,500 (2.1%) were called active. Roughly 8% stayed inconclusive and do not appear here. The call rests on the fitted dose curve; in most records, active means well fitted cell-killing curve with a large enough effect; inconclusive means small, poorly fitted or top-dose-only effect, or effect the other way, or another doubt; inactive means no such curve, though single readings can be large or run the other way. Shown is part of a subset that was picked to be rich in actives. Some structures have more than one record in an assay (separate samples or runs), and their calls can disagree.
Experiment: qHTS for induction of synthetic lethality in tumor cells producing 2HG: qHTS for the HT-1080-IDH1KD cell line
Settings: HT-1080 IDH1 knockdown viability, ATP luminescence, 48 h; series mostly up to 46.1 µM; activity, negative = toxicity: at the top concentration
From the text: Unbiased genomic sequencing for 22 glioma genomes found recurrent mutation of IDH1 on chromosome 2q33, a gene encoding the cytosolic isoform of IIDH1 associated with the tri-carboxylic acid cycle (TCA) that catalyzes the oxidative decarboxylation of isocitrate, yielding alpha-ketoglutarate and CO2 via NADP+ to NADPH conversion. Subsequent studies confirmed the recurrent IDH mutations in up to 70% of secondary gliomas and in 10% of AML cases. In addition, the somatic mutation of cancer-associated IDH1 is a point mutation resulting in various amino-acid substituents at Arginine132 (IDH1 R132), a key residue found in the enzyme's active site that when mutated, results in the loss-of-function in metabolizing isocitrate but confers a gain-of-function to produce the oncometabolite 2-hydroxyglutarate (2HG). This in effect defines IDH1 as an oncogene and provides an extraordinary opportunity to discover chemical probes against mutant IDH1 that may translate into much needed new therapies for glioma and AML patients.
This assay aims to perform a synthetic-lethal screen for chemical probes specific for 2HG-producing tumor cells using matched paired cell lines (1) HT-1080-NT fibrosarcoma cell line that overproduces 2HG and (2) HT-1080-IDH1KD cell line which has IDH1 expression knocked-down. Desirable compounds are toxic to the NT fibrosarcoma cell line but not to the IDH1KD cell line. The data in this AID corresponds to the results of the qHTS against the HT-1080 IDH1KD cell line.
[1] Dang L, Jin S, Su SM. IDH mutations in glioma and acute myeloid leukemia. Trends of Mol Med. 2010; 16(9): 387-97.
[2] Dang L et al. Cancer-associated IDH1 mutations produce 2-hydroxyglutarate. Nature. 2010; 465(7300):966.
Molecular Libraries Probe Production Centers Network [MLPCN]
NIH Chemical Genomics Center [NCGC]
Assay Submitter (PI): Lenny Dang Ph.D., Agios Pharmaceuticals
Suspensions of trypsinized HT-1080-IDH1KD cells were dispensed into white, tissue culture-treated, solid 1536-well plates at 5uL/well (750 cells/well final concentration) in RPMI medium supplemented with 5% FBS. Plates were incubated at 37 degrees C for 2 hours, after which 23 nL of compounds or DMSO were delivered to each well using a pin tool. Plates were then incubated at 37 degrees C for an additional 48 hours. CellTiter-Glo viability reagent (Promega) was dispensed into wells (2.5uL/well) and incubated at room temperature for 10 minutes. The plates were measured on a PerkinElmer ViewLux plate reader for luminescent signal (clear filter, 1 sec exp.). DMSO-treated control wells and media-only (no cells) control wells were used to normalize %Activity of identified toxic compounds; DMSO-treated wells corresponded to 0%Activity (100% viability), while media-only controls were used to normalize 100%Activity (0% viability). To minimize variability between cell lines, both HT-1080-NT and HT-1080-IDH1KD lines were dispensed and treated with identical compound series in single batches.
Concentration-response curves were fitted to the signals arising from the resulting luminescence. The concentration-effect curves were then classified based on curve quality (r2), response magnitude and degree of measured activity, and compounds were subsequently categorized based on their curve class.
Potency means the concentration at half of the fitted maximal effect.

SMILES | Potency | activity, negative = toxicity
COc1ccc(C2C=C(C)Oc3c2c(=O)oc2ccccc32)cc1OC (stereo not given) |  | -5.45% (inactive)
CN1C2C=C(N(C(=O)c3ccc(Cl)cc3)c3ccccc3)CC1CC2 (stereo not given) |  | -4% [at 9.24 µM] (inactive)
C[C@]12CCCCC1=CC(=O)C1C2CC[C@@]2(C)C1C[C@@H](F)[C@@H]2O (stereo not given in full) |  | -0.58% (inactive)
CCC1(CC(C)c2ccccc2)C(=O)NC(=O)NC1=O (stereo not given) |  | 5% (inactive)
CCN1C(=O)C(=Cc2c(C)n(CC(=O)NCC3CCCO3)c3ccccc23)C(=O)N(CC)C1=S (stereo not given) |  | -8.26% (inactive)
Cc1cc(C)c2c(c1)NP(=S)(c1ccccc1)N2 (stereo not given) |  | -13.9% (inactive)
COC(=O)C1=C(c2ccc(OCc3ccccc3)cc2)C[C@@H]2CC[C@H]1N2C(=O)NCc1ccc(Cl)cc1 |  | 2.58% (inactive)
COC1=CC=C2[C@H]3Cc4ccc(OC)c5c4[C@@]2(CCN3C)C1O5 (stereo not given in full) |  | -7.32% (inactive)
CC(=O)OC1C2(CC3N4C(=O)C5(CO)SSC4(CC31O)C(=O)N5C)OC(C)C(C)(C)C2=O (stereo not given) | 0.58 µM (active) | 
CCN1C(=O)NC(=O)C2(CCCC2)C1=O |  | 0.17% (inactive)
c1cc2c(c(NC3=NCCCS3)c1)CCCC2 |  | -20.4% (inactive)
CCC(=O)OC(Cc1ccccc1)(c1ccccc1)C(C)CN(C)C (stereo not given) |  | -11.7% (inactive)
CN(C)CC1Oc2ccccc2OC1(O)c1ccccc1 (stereo not given) | 4.61 µM (active) | 
O=c1c2ccccc2[nH]c(=S)n1-c1cccc(Cl)c1 |  | -12.2% (inactive)
Oc1cc2c(cc1O)CN(C(=S)NCCc1ccc(Cl)cc1)CCC2 |  | 5.49% (inactive)
CCOC(=O)[C@]12Cc3ccccc3[C@H]1N(C1CCCCC1)C(=O)c1cc(OC)ccc12 | 3.26 µM (active) | 
CC(=O)Nc1ccccc1C(=O)OCC(=O)c1cccc2ccccc12 |  | 4.55% (inactive)
C=C(C)C1(CCCC)C(=O)NC(=S)NC1=O |  | 22.4% (inactive)
COC(=O)C1=C(c2ccc(C(C)=O)cc2)C[C@@H]2CC[C@H]1N2C(=O)NCCNC(C)=O |  | 7.51% (inactive)
CC(=NCc1ccc2c(c1)OCO2)c1c(O)[nH]c(=O)[nH]c1=O | 20.6 µM (active) | 
Cc1ncoc1C(=O)NCC1=C(c2cccc3ccccc23)C[C@@H]2CC[C@H]1N2Cc1ccco1 |  | 3.31% (inactive)
COc1ccc2c3c1O[C@H]1C[C@@H](O)C=C[C@@]31CCN(C)C2 | 5.8 µM (active) | 
CNC(=O)Nc1ccc(C(O)(C(=O)OC)C(F)(F)F)cc1 (stereo not given) |  | 3.8% (inactive)
O=P(OC1=CCCCC1)(c1ccccc1)c1ccccc1 |  | -14.1% (inactive)
C[C@]12CCC3C(CC[C@H]4C[C@@H](O)CC[C@]34C)C1C[C@@H](O)[C@H]2O (stereo not given in full) |  | 7.01% (inactive)
COc1ccc2c(c1)NP(=S)(c1ccccc1)N2 (stereo not given) |  | 17.6% (inactive)
CC12CCC3C(CCC4CC(=O)CCC43C)C1CC(=NO)C2=O (stereo not given) |  | -6.65% (inactive)
CC(C)CN1Cc2cc(N3CCCCC3)ccc2-n2nncc2C1 |  | 0.618% (inactive)

SMILES | Potency | activity, negative = toxicity
CCOC(=O)c1cccc(C2=C(CNC(=O)c3ccncc3)[C@H]3CC[C@@H](C2)N3Cc2ccccc2)c1 |  | -5.65% (inactive)
COc1cccc(OC)c1C(=O)NC(=S)N1C[C@H]2C[C@H](C1)c1cccc(=O)n1C2 |  | 6.67% (inactive)
O=c1c2ccccc2nc(CBr)n1-c1ccc(Cl)cc1 |  | -6.41% (inactive)
CCCOC(=O)C1C2c3ccccc3C(c3ccccc32)C1C(=O)O (stereo not given) |  | 16.8% (inactive)
COC1C(O)C(C)OC(OC2CCC3(C=O)C(CCC4C3CCC3(C)C(C5=CC(=O)OC5)CCC43O)C2)C1O (stereo not given) | 0.0184 µM (active) | 
C[C@]12CC[C@H](O)C[C@H]1CC[C@@H]1C2CC[C@]2(C)[C@@H](C3=CC(=O)OC3)[C@@H](O)C[C@]12O (stereo not given in full) | 3.66 µM (active) | 
CN1CCc2cc3c(cc2[C@H]1[C@@H]1OC(=O)c2c1ccc1c2OCO1)OCO3 |  | 3.58% (inactive)
O=C1NC(=O)N(Cc2ccco2)C(=O)/C1=C\c1ccc(-c2ccc(F)cc2)o1 | 18.4 µM (active) | 
c1cc2c(cc1CCNC1CCCCCC1)OCO2 |  | 5.41% (inactive)
Cc1cc(-c2ccc(N)c(C)c2)ccc1N |  | 12.8% (inactive)
Cc1nc2ccccc2c(=O)n1-c1ccc(Cl)cc1Cl |  | -2.58% (inactive)
CC1CC=CCC12C(=O)NC(=S)NC2=O (stereo not given) |  | 12.1% (inactive)
COc1ccccc1C1=NCc2nnc(CSC)n2-c2ccc(Cl)cc21 |  | -20.5% (inactive)
Cc1ccc(-c2nc3ccccc3c(=O)n2-c2ccc(Br)cn2)cc1 |  | 22.6% (inactive)
COc1cc(Cn2c(N)c(C(=O)NCc3ccco3)c3nc4ccccc4nc32)cc(OC)c1OC | 8.91 µM (active) | 
COC(=O)N1C(c2ccccc2)C1c1ccccc1 (stereo not given) |  | 22.5% (inactive)
CC(=O)C1(O)CCC2C3CCC4=C(Cl)C(=O)CCC4(C)C3CCC21C (stereo not given) |  | -28.9% (inactive)
C[C@]12CCC3C(CC[C@H]4[C@H](O)[C@H](O)CC[C@]34C)C1CCC2=O (stereo not given in full) |  | 1.29% (inactive)
CCC(C)(O)C(=O)OC1C(=O)OC2CC3C(C)=CC(=O)C(O)C3(C)C3C4(O)OCC23C1C(C)C4O (stereo not given) | 0.0411 µM (active) | 
CCNS(=O)(=O)c1ccc(NC(=O)Nc2cccc(C(F)(F)F)c2)cc1 | 11.2 µM (active) | 
CN1CCN(Cc2ccc(OC(F)(F)F)cc2)CC1 |  | 10.9% (inactive)
C[C@]12CCC3C(CC[C@H]4[C@H](O)[C@H](O)CC[C@]34C)C1CC[C@@H]2O (stereo not given in full) |  | 7.82% (inactive)
COc1cc(C(=O)N2Cc3ccc(Br)cc3-n3nncc3C2)cc(OC)c1OC |  | 18.9% (inactive)
CC(=O)Cc1ccc(OC(C)C)cc1 |  | 22.5% (inactive)
CC=C(C)C(=O)OC1CCN2CC=C(COC(=O)C(O)(C(C)OC)C(C)(C)O)C12 (stereo not given) |  | 1.21% (inactive)
O=C(NC(=S)N1C[C@H]2C[C@H](C1)c1cccc(=O)n1C2)c1ccc(F)cc1 |  | 3.21% (inactive)
C[C@]12CCC3C(CC[C@H]4C[C@@H](O)CC[C@]34C)C1CC[C@@H]2O (stereo not given in full) |  | -4.31% (inactive)

From PubChem BioAssay AID686971 (National Center for Advancing Translational Sciences (NCATS), 2013)
